Several values for one entry are separate records, joined by “and”; a condition that tells them apart may be missing. Identical values can stand only once. More than one record can exist for a structure, and the calls need not agree. Activity calls are given as the source filed them. Where a call stands in place of a potency, no number is given. Unless noted, calls follow the shape of the dose curve; as a rule, active = well fitted curve in the direction sought with a large enough effect in the repeat runs; inconclusive = weak or mixed curves; inactive = no such curve, though single readings can be large; an effect the other way counts as inactive or inconclusive.
Legend:
[1] = qHTS assay for small molecule agonists of the p53 signaling pathway (AID 651631; calls by dose curve; also: nearly all actives have a fitted effect of over 15% in size; also: potency is read from the fitted curve at half-maximal effect)
In short: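 Quantitative high-throughput format: 4,000 p53RE-bla HCT-116 cells/well, 5 h pre-incubation, 16 h compound exposure at 37 °C, 2 h room-temperature substrate step, fluorescence intensity measured.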

[2] = qHTS assay for small molecules that induce genotoxicity in human embryonic kidney cells expressing luciferase-tagged ATAD5 (AID 651632); also: nearly all actives have a fitted effect of over 15% in size; also: potency is read from the fitted curve at half-maximal effect
In short: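 Concentration-response screen for ATAD5 upregulation in HEK293T luciferase reporter cells; 16 hr treatment at 37C, then luminescence after 30 min with Amplite at room temperature.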

[3] = qHTS assay for small molecule agonists of the p53 signaling pathway - cell viability (AID 651633; calls by dose curve; also: nearly all actives have a fitted effect of over 30% in size; also: potency is read from the fitted curve at half-maximal effect)
In short: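 p53RE-bla cells were treated with compound for 16 hours at 37 C. Cytotoxicity was then measured as CellTiter-Glo luminescence after 30 min at room temperature.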

[4] = qHTS assay for small molecules that induce genotoxicity in human embryonic kidney cells expressing luciferase-tagged ATAD5 - cell viability (AID 651634; calls by dose curve; also: nearly all actives have a fitted effect of over 25% in size)
In short: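 15.5 hr compound or vehicle exposure of HEK293T cells expressing luciferase-tagged ATAD5 at 37C; live-cell protease activity is read by fluorescence after 30 min of CellTiter-Fluor.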

[5] = qHTS assay for small molecule disruptors of the mitochondrial membrane potential (AID 720635); also: potency is read from the fitted curve at half-maximal effect
In short: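 HepG2 cells exposed to compound 1 hr at 37C, then Mito-MPS dye 30 min. Ratio read of aggregate (540/590 nm) versus monomer (490/535 nm) fluorescence.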

[6] = qHTS assay to test for compound auto fluorescence at 590 nm (red) in HepG2 cells (AID 720674)
In short: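 Fluorescence at 590 nm emission following 540 nm excitation was recorded from HepG2 wells one hour after compound transfer, with DMSO-only wells as vehicle and Rose Bengal sodium equivalency as the scale.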

[7] = qHTS assay to test for compound auto fluorescence at 535 nm (green) in HepG2 cells (AID 720675)
[8] = qHTS assay to test for compound auto fluorescence at 460 nm (blue) in HEK293 cells (AID 720678); also: potency is read from the fitted curve at half-maximal effect
In short: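 Triamterene serves as the blue fluorophore standard. Compound signal at 405/460 nm is read in HEK293 wells (2,000 cells, 10% dialyzed FBS) after overnight treatment at 37C.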

[9] = qHTS assay to test for compound auto fluorescence at 590 nm (red) in HEK293 cells (AID 720679)
In short: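 We plated HEK293 cells in 10% dialyzed FBS medium, let them adhere for 4-5 hr, then added 23 nL compound. Overnight at 37C and 5% CO2 preceded fluorescence measurement at 540/590nm.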

[10] = qHTS assay to test for compound auto fluorescence at 460 nm (blue) in HEK293 cell free culture (AID 720681); also: potency is read from the fitted curve at half-maximal effect
In short: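 Compounds were added to cell-free DMEM with 10% FBS and fluorescence read directly. The blue channel used 405 nm excitation and 460 nm emission, with triamterene as the reference fluorophore.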

[11] = qHTS assay to test for compound auto fluorescence at 535 nm (green) in HEK293 cell free culture (AID 720682)
In short: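 Measurement is a direct plate read of green fluorescence (485 nm in, 535 nm out) after compound addition to serum-supplemented DMEM lacking cells, with fluorescein used to express intensities.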

[12] = qHTS assay to test for compound auto fluorescence at 590 nm (red) in HEK293 cell free culture (AID 720683)
In short: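 Cell-free wells of DMEM with 10% FBS received compound, and intrinsic fluorescence was read at excitation/emission 540/590 nm. Values expressed as equivalence to Rose Bengal sodium.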

[13] = qHTS assay to test for compound auto fluorescence at 590 nm (red) in HepG2 cell free culture (AID 720684)
In short: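 Rose Bengal sodium served as the reference for red signal. Test compounds were dispensed into serum-containing MEM (10% FBS) without cells, and plates were read at 540/590 nm.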

[14] = qHTS assay to test for compound auto fluorescence at 460 nm (blue) in HepG2 cell free culture (AID 720685)
In short: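 Cell-free plates of MEM plus 10% FBS received 23 nL compound or DMSO vehicle; blue-channel (405/460 nm) intensity scored against triamterene as reference fluorophore.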

[15] = qHTS assay to test for compound auto fluorescence at 535 nm (green) in HepG2 cell free culture (AID 720686)
[16] = qHTS assay to test for compound auto fluorescence at 460 nm (blue) in HepG2 cells (AID 720687)
In short: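 HepG2 cells in MEM with 10% FBS, attached overnight at 37 C, were exposed to compound or DMSO for 1 hr at 37 C, 5% CO2. Blue fluorescence was read at 405/460 nm, with triamterene as reference fluorophore.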

[17] = biological target: Glucocorticoid receptor (Homo sapiens) (UniProt P04150); assay: qHTS assay to identify small molecule agonists of the glucocorticoid receptor (GR) signaling pathway (AID 720691; active = well fitted activation curve with a large enough effect in the signal ratio in the repeat runs, not every such curve was filed as active; inconclusive = weak or mixed curves, or effect the other way; inactive = no such curve, though single readings can be large or run the other way; the % refers to the signal ratio; also: potency is read from the fitted curve at half-maximal effect); conditions: GR-bla HeLa, beta-lactamase reporter ratio, 18 h; activation: at 62.4 µM (top of the series)
In short: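 Measures GR pathway activation through a GRE-beta-lactamase reporter stably integrated in HeLa cells, with 18 h compound treatment at 37 C and fluorescence detection using a FRET substrate.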

[18] = qHTS assay for small molecule disruptors of the mitochondrial membrane potential - cell viability (AID 720634; calls by dose curve;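 also: human HepG2 liver cancer cells; nearly all actives have a fitted effect of over 20% in size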)
In short: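 In this qHTS format, HepG2 cells plated overnight were pinned with compound, incubated 1 hr, and assayed for ATP luminescence with CellTiter-Glo after m-MPI dye addition.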

[19] = qHTS assay to test for compound auto fluorescence at 535 nm (green) in HEK293 cells (AID 720680)
Tags tell the direction and shape of the fitted curve or compound fluorescence and quenching.

Sequence of Glucocorticoid receptor (Homo sapiens) (P04150 whole entry, looked up): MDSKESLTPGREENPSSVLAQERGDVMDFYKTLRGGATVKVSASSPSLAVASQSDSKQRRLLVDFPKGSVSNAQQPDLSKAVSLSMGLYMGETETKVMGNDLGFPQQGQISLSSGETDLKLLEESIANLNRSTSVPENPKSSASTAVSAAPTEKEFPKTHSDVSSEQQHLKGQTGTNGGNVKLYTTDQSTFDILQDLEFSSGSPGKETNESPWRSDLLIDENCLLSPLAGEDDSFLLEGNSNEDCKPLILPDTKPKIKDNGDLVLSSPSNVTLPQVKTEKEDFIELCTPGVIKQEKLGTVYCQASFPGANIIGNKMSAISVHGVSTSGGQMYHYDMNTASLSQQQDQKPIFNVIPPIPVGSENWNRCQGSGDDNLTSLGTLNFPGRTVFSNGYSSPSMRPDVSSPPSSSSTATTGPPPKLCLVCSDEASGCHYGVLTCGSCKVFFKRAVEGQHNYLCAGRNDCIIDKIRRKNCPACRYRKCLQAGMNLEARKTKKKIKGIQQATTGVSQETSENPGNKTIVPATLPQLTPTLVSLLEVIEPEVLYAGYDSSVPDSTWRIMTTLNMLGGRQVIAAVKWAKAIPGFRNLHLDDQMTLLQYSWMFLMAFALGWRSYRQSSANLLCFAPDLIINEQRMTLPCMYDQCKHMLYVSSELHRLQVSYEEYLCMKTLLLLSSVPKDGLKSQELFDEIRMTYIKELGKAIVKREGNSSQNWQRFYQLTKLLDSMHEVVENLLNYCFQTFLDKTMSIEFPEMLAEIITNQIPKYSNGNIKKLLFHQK

Structure (SMILES) | Potency [1] | Potency [2] | Potency [3] | Potency [4] | Potency [5] | Potency [6] | Potency [7] | Potency [8] | Potency [9] | Potency [10] | outcome [11] | Potency [12] | Potency [13] | Potency [14] | Potency [15] | Potency [16] | Potency [17] | Potency [18] | outcome [19]
CC[C@H](c1ccc(O)cc1)[C@@H](CC)c1ccc(O)cc1 | 5.07 µM (active) and 13.7 µM (active) | inactive | inactive and 54.5 µM (active) | inactive | 8.04 µM (active) and 9.69 µM (active) | inactive | inactive | inactive | inactive | inactive | inactive | inactive | inactive | inactive | inactive | inactive | inactive | – | –
COc1ccc(-c2ccc3cc(C(=O)O)ccc3c2)cc1C12CC3CC(CC(C3)C1)C2 | 2.37 µM (active) | – | 3.76 µM (active) | inactive | – | inactive | – | inactive | – | inactive | – | inactive | inactive | inactive | inactive | inactive | – | inactive | inactive
CC[C@@]1(O)C(=O)OCc2c1cc1n(c2=O)Cc2cc3c(CN(C)C)c(O)ccc3nc2-1 | 0.237 µM (active) | inactive | 8.41 µM (active) | – | – | inactive | inactive | 17.8 µM [fluorescent] (active) | inactive | 14.1 µM (active) | – | inactive | inactive | – | inactive | – | inactive | inactive | inactive
Cc1nc(-c2ccc3c(c2)CCN(CCC2CCC(NC(=O)/C=C/c4ccc(F)cc4)CC2)CC3)no1 (centres undefined) | 27.4 µM (active) | 19.4 µM (active) | inactive | – | inactive | inactive | inactive | inactive | inactive | inactive | inactive | inactive | inactive | inactive | – | inactive | 21.9 µM (active) | inactive | inactive
CN(C)c1ccc(C2(c3ccc(N(C)C)cc3)OC(=O)c3cc(N(C)C)ccc32)cc1 | 60.9 µM (active) | inactive | inactive | inactive | 21.6 µM (active) | inactive | inactive | inactive | – | inactive | inactive | – | inactive | inactive | inactive | inactive | 4.35 µM [inconclusive] (active) | – | inactive
CSc1cnc(C)cn1 | inactive | inactive | inactive | – | inactive | inactive | inactive | inactive | inactive | inactive | inactive | inactive | inactive | inactive | – | inactive | inactive | inactive | inactive

— PubChem BioAssay (Tox21)
